Source: PubChem BioAssay
AMA1 RON2 block – qHTS for Inhibitors of AMA1-RON; Towards Development of Antimalarial Drug Lead: Primary Screen | Potency, µM (doses to about 58.2 µM), for the others: top-dose activity change, negative = inhibition, hits mostly inhibitors | AID 720542, 2013 | AlphaScreen AMA1-biotinylated RON2 peptide binding | 360,000 compounds, 0.2% hits | Plasmodium falciparum AMA1 (3D7) - RON2 peptide interaction;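 also: potency is read from the fitted curve at half-maximal effect; 0% = vehicle wells and -100% = peptide control; nearly all actives have a fitted effect of over 45% in size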
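AMA1 (3D7) with his tag at 25 nM final met compounds first, then biotinylated RON2 peptide at 25 nM; detection used donor plus acceptor beads, 10 µg/mL apiece, read by AlphaScreen after 30 min at room temperature.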
Pf growth 48h – Primary qHTS for delayed death inhibitors of the malarial parasite plastid, 48 hour incubation. P. falciparum luciferase growth in erythrocytes, 48 h. Potency, µM (doses to about 28.7 µM), for the others: at the top dose activity change, negative = inhibition, usual class: inhibitors. 310,000 compounds, 5.9% hits. AID 504832, 2011; also: potency is read from the fitted curve at half-maximal effect; % is scaled to controls: 0 for no effect and ±100 for the full control effect
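A one-generation exposure of luciferase-tagged malaria parasites in RPMI 1640/Albumax erythrocyte culture, 37 C and 5% CO2. Inhibition is inferred from decreased luminescence after adding detection reagent.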
Cycloheximide cs – Cycloheximide Counterscreen for Small Molecule Inhibitors of Shiga Toxin; cell reporter, cycloheximide protein synthesis inhibition counterscreen; max response, %; 300,000 compounds, 12% hits; AID 2314, 2010; in the data active = max response mostly above about 13%, no sharp cut-off; inactive = mostly below about 14%; also: read at 38.3 µM for the half of the compounds with a filed dose; 0% is about no effect
SARS PLP yeast – qHTS of Yeast-based Assay for SARS-CoV PLP; S. cerevisiae expressing SARS-CoV PLpro, growth rescue; Potency, µM (doses to about 32.9 µM), without a hit: at the top dose activity, positive = growth rescue, hits mostly activators; 330,000 compounds, 0.19% hits; calls by dose curve; also: potency is read from the fitted curve at half-maximal effect; 0% is about no effect; nearly all actives have a fitted effect of over 55% in size
Shiga toxin inh – A qHTS for Small Molecule Inhibitors of Shiga Toxin; Vero cells, Shiga toxin protein synthesis inhibition reporter; inhibition, % at 38.7 µM; 290,000 compounds, 9.2% hits; in the data active = inhibition mostly above about 28%, no sharp cut-off; inactive = mostly below about 43%; also: 0% is about no effect
Pf growth 96h – Primary qHTS for delayed death inhibitors of the malarial parasite plastid, 96 hour incubation. P. falciparum luciferase reporter growth, 96 h. Potency, µM (series often up to 28.7 µM), inactives show at the highest dose activity change, negative = inhibition, hits mostly inhibitors. 320,000 compounds, 6.9% hits. AID 504834, 2011; also: potency is read from the fitted curve at half-maximal effect; % is scaled to controls: 0 for no effect and ±100 for the full control effect
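Compounds incubated with erythrocytes infected by luciferase-expressing P. falciparum (2% hematocrit, 0.05% parasitemia final) for 96 hours, 37 C in 5% CO2. Growth inhibition scored as decreased luciferase luminescence.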
Starred values were filed as active, the others as inactive; [ ] = another dose, or the depositor's remark. A selection: hits, their analogues and other compounds. The true share with any hit is near 19%. Unless noted, calls follow the shape of the dose curve; as a rule, active = well fitted curve in the direction sought with a large enough effect; inconclusive = small, poorly fitted or top-dose-only effect, or another doubt; inactive = no such curve, though single readings can be large; an effect the other way counts as inactive or inconclusive.

`Cc1ccccc1Nc1nc(Nc2ccccc2C)nc(SC2=NCCS2)n1` gave AMA1 RON2 block -18%, Pf growth 48h 10µM*, Cycloheximide cs -1, SARS PLP yeast inconclusive and Shiga toxin inh -4.
CC(C)(C)NC(=O)C(c1ccncc1)N(Cc1ccco1)C(=O)c1ccc(-c2ccccc2)[nH]1 (stereo not drawn) was read as AMA1 RON2 block -20%, Pf growth 48h inconclusive, Cycloheximide cs 39*, SARS PLP yeast -9%, Shiga toxin inh 91* and Pf growth 96h 0%.
For CN(c1cccc(NC(=O)c2ccc(C(C)(C)C)cc2)c1)S(C)(=O)=O the results were AMA1 RON2 block 36%, Pf growth 48h 272%, Cycloheximide cs 43*, SARS PLP yeast -1%, Shiga toxin inh 42 and Pf growth 96h -10%.
`CC(C)C1C(=O)N(Cc2cn(CC3CCCCC3)nn2)CCS(=O)(=O)N1Cc1ccc(-c2cccc(CO)c2)cc1` (stereo not drawn) gave AMA1 RON2 block -2%.
Nc1nnc(SCCCC(=O)c2ccc(Br)cc2)s1 was read as AMA1 RON2 block -8%, Pf growth 48h 11%, Cycloheximide cs 58*, SARS PLP yeast 12%, Shiga toxin inh 67* and Pf growth 96h -7%.
Clc1ccc(CCNc2nc3ccccc3s2)cc1 was read as AMA1 RON2 block -5%, Pf growth 48h 59%, Cycloheximide cs 10, SARS PLP yeast -18%, Shiga toxin inh 25 and Pf growth 96h 44%.
O=C(COc1ccc(F)cc1)N1CCc2ccccc2C1 was read as AMA1 RON2 block -6%, Pf growth 48h 14%, Cycloheximide cs 32*, SARS PLP yeast -2%, Shiga toxin inh 26 and Pf growth 96h 30%.
Screening Cc1ccccc1C(=O)Nc1cccc(NC(=O)c2ccc(F)cc2)c1 returned AMA1 RON2 block 8%, Pf growth 48h -11%, Cycloheximide cs 10, SARS PLP yeast -3%, Shiga toxin inh 28 and Pf growth 96h 10µM*.
For O=C(CSc1nc2ccccc2o1)Nc1ccc(N2CCOCC2)cc1 the results were AMA1 RON2 block -8%, Pf growth 48h 236%, Cycloheximide cs 47*, SARS PLP yeast -6%, Shiga toxin inh 62* and Pf growth 96h 32%.
`COc1ccc(CNC(=O)COC(=O)CN2C(=O)NC3(CCCC3)C2=O)cc1` gave AMA1 RON2 block -9%, Pf growth 48h inconclusive, SARS PLP yeast -5% and Pf growth 96h 40%.
Cc1cc(C)c(C)c(OCc2nc(-c3cccnc3)no2)c1 was read as AMA1 RON2 block 14%, Pf growth 48h -6%, Cycloheximide cs -2, SARS PLP yeast -5%, Shiga toxin inh 2 and Pf growth 96h 20%.
Cc1ccc(SCC(=O)NC(=O)Nc2ccc3c(c2)OCCO3)cc1C was read as AMA1 RON2 block 0%[11.6 µM], Pf growth 48h -3%, Cycloheximide cs -5, SARS PLP yeast -3%, Shiga toxin inh -1 and Pf growth 96h -21%.
Screening CCN(CC)CCCN1C(=O)C2C(C(=O)Nc3ccc(C(C)C)cc3)C3C=CC2(O3)C1C(=O)NC1CCCCC1 (stereo not drawn) returned AMA1 RON2 block -2%, Pf growth 48h inconclusive, Cycloheximide cs -9, SARS PLP yeast 4%, Shiga toxin inh 27 and Pf growth 96h 21%.
Screening COc1ccc(C(C)=O)cc1COC(=O)c1ccc(OCc2c(C)noc2C)cc1 returned AMA1 RON2 block 8%, Pf growth 48h inconclusive, Cycloheximide cs -1, SARS PLP yeast -3%, Shiga toxin inh 22 and Pf growth 96h 8.3µM*.
Screening COc1ccc(C2/C=C\C(c3ccc(OC)cc3)N(Cc3ccc(F)cc3)C(=O)C(=O)N2Cc2ccc(F)cc2)cc1 (stereo not drawn) returned Cycloheximide cs 3 and Shiga toxin inh inactive.
Screening CC1CC(C)CN(S(=O)(=O)c2ccc3c(c2)CC(C)N3C(=O)C2CC2)C1 (stereo not drawn) returned AMA1 RON2 block 7%, Pf growth 48h inconclusive, Cycloheximide cs -2, SARS PLP yeast -31%, Shiga toxin inh -2 and Pf growth 96h inconclusive.
COC(=O)N/N=C/c1cc(Br)ccc1O was read as AMA1 RON2 block 62%, Pf growth 48h 0%, Cycloheximide cs -4, SARS PLP yeast 0%, Shiga toxin inh 4 and Pf growth 96h inconclusive.
